Assay results from the supplement of paper PMC6555819.

Tests used:
Assay in all cases: PBM binding z-score (relative to random genomic background probes); higher = stronger binding; sequences stand for … in GC…GCGATTGACAGCGTAGAATGAAGG
[1] = tested on: RARb homodimer (NR concentration 270 nM)
How it was run: (§1)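 Binding z-scores take random background probes as their reference. They come from custom Agilent 4×180K protein-binding microarrays incubated 1 h with ligand-free nuclear receptor dimers, with antibodies against each partner (one per run) detecting binding. Scanned fluorescence was regression-normalized.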

[2] = tested on: RARg:RXRa (NR concentration 270 nM, RXRa partner concentration 90 nM)
How it was run: as §1

[3] = tested on: RARg homodimer (NR concentration 270 nM)
How it was run: as §1

[4] = tested on: RXRa DBDmut IVT, anti-RXR (DBD mutation: RXRa K156A/R161A, NR concentration 90 nM)
How it was run: as §1

[5] = tested on: RXRa homodimer (NR concentration 180 nM)
How it was run: as §1

[6] = tested on: THRa:RXRa (NR concentration 90 nM, RXRa partner concentration 90 nM)
How it was run: as §1

[7] = tested on: THRa homodimer (NR concentration 90 nM)
How it was run: as §1

[8] = tested on: VDR homodimer (NR concentration 270 nM)
How it was run: as §1

Sequence | PBM binding z-score [1] | PBM binding z-score [2] | PBM binding z-score [3] | PBM binding z-score [4] | PBM binding z-score [5] | PBM binding z-score [6] | PBM binding z-score [7] | PBM binding z-score [8]
CCTTACGGGTCACGAGGTTATAGTACGACGAGCG | 3.95 | 6.29 | 6 | 1.55 | 7.51 | 3.87 | 1.19 | 2.14
CCGACTGGGGCAGAATGGTTACCATACCATCCGG | -0.435 | 0.00778 | 0.0342 | -0.908 | -0.122 | -0.891 | -0.862 | -0.629
ACTAGCAGGCCAAGTTTGGTTCACTCAAACAAAG | 0.338 | 0.163 | 0.218 | 0.0733 | -0.193 | 0.405 | -0.294 | 0.338
CGTCCAAGGTCAAAAGTCAGTGAAGAGATGACGG | 3.25 | 5.69 | 5.8 | 3.57 | 6.1 | 3.41 | 1.3 | 1.86
TCAGACAGGTGAAGGTAACTCATGTACGCAGTCG | 0.741 | 0.76 | 0.656 | 1.32 | 1.02 | 0.677 | 0.193 | 0.0395
CGTTAAAGTTCAACTAAGGTAACGTAAAGCACGC | 4.09 | 5.55 | 6.33 | 4.8 | 4.25 | 5.26 | 1.68 | 3.94
GCATATAGGTAATACAAGGTAAAAGTCCGATTGT | -0.415 | 0.25 | 0.58 | 0.137 | 0.294 | 3.49 | 0.0793 | -0.0351
TGGATGAGGTTAAAGATCAGGGAACGTGGCGTCG | 1.38 | 2.75 | 1.59 | 1.46 | 4.05 | 2.88 | 1.11 | 1.42
AGCGAAAGGTCGTGAGGTGAGTATACAGAAAGGC | 3.19 | 4.63 | 3.87 | 0.985 | 5.33 | 3.46 | 1.27 | 0.74
CGTCTAAGGTCAATGCTAGGTCAGTGAAAGCATT | 5.09 | 7.91 | 7.34 | 3.82 | 6.12 | 4.67 | 4.42 | 3.13
TAGCGTAGGTCATGGGCCAGTATACCACGCGAAC | 2.74 | 4.61 | 4.67 | -0.189 | 4.73 | 2.38 | -0.142 | 0.0635
CGGACTGGGGCAAGGTTACCATAACGCACAGCCA | 1.45 | 1.34 | 1.4 | -0.765 | 1.28 | 1.48 | 0.546 | 0.0512
TGAATGAGGTTATATGATCAGGGAACGTTGCAAA | 0.492 | 1.64 | 0.971 | 1.26 | 2.06 | 1.98 | 0.364 | 0.855
TCGAGTAGGGTACCAATGGGGCATTCAGCTTTCT | 0.23 | -0.106 | -0.439 | -0.161 | 0.0647 | -0.59 | -0.915 | -0.697
CCTACTGGGCCAAAAAGCTCATTGATGCCGATAA | -0.842 | -0.596 | -0.419 | -0.369 | -0.638 | -0.815 | -0.619 | -0.487
AGAACGAGGGCACGCTGAGTTGATAGCAGAGTAG | 1.21 | 2.08 | 2.42 | 1.95 | 1.36 | 1.83 | -0.0157 | 1.98
ACTTACGGGTCCACGAGGTTATAGCACGCGTATA | 1.33 | 1.43 | 0.919 | 3.07 | 1.61 | 2.26 | 1.65 | 3.37
ATATATAGGTTATCGGGTCATTCAGTTTGCGCAT | 3.49 | 3.74 | 2.97 | 2.18 | 4.13 | 3.51 | 3.2 | 4.39
ATATGTAGGTTATCGGTTCATTCAGTTTGCGCAT | 1.17 | 1.39 | 0.882 | 2.4 | 1.66 | 1.27 | 1.08 | 5.79

Sequence | PBM binding z-score [1] | PBM binding z-score [2] | PBM binding z-score [3] | PBM binding z-score [4] | PBM binding z-score [5] | PBM binding z-score [6] | PBM binding z-score [7] | PBM binding z-score [8]
CGAACTAGGGCATCCAGGACAGTGAATACATTGA | 0.585 | 0.674 | 1.17 | 0.66 | 0.135 | 1.61 | 0.745 | 0.366
TCTGCTAGGTCAGTTGGTCAGCTAGCGAGCTGCC | 2.51 | 2.7 | 3.71 | 0.477 | 0.644 | 1.18 | -0.284 | -0.49
CCTTACGGGTCACGAGTTTATAGCACGACGAGCG | 3.38 | 5.62 | 5.24 | 2.39 | 5.78 | 2.82 | 0.451 | 4.44
CAGCCTAGGTCAGGGCCCGTATAGGAGGAACGTT | 2.26 | 2.9 | 3.84 | -0.894 | 1.46 | 1.73 | 0.213 | -0.478
AGCATGAGGTTACCAAAGATCAGGGAAACGCTTG | 1.04 | 2.27 | 1.81 | 1.12 | 2.78 | 2.96 | 0.893 | 0.309
AGTCATAGTTCATCTAGGTAACGTAAGATATGCT | 2.23 | 3.01 | 3.33 | 2.6 | 2.02 | 2.21 | 0.0435 | 2.02
ATCTCTAGGTAAGACTCAGCTCAGTGAAGAACGC | 0.128 | -0.176 | 0.0732 | 0.0476 | -0.204 | 0.124 | 0.524 | 0.3
TCATTTAGGTAATACAGGTGAAAGTCGGCATCTA | 0.788 | 0.841 | 0.652 | 1.96 | 1.33 | 1.58 | 1 | 0.57
TGAATGAGGTTAAAGATCAGGTAACGTGGCGTCG | 0.893 | 2.55 | 1.38 | 0.98 | 3.9 | 3.29 | 1.42 | 0.674
TTACCAAGGTGAACGTCGTTGATCCCTCTGTAGA | 0.909 | 0.602 | 0.629 | -0.298 | 1.19 | 2.32 | 0.991 | -0.626
TCAGCTAGGTCAACGATGGTCAGCTAATCTGCTA | 3.49 | 3.89 | 4.83 | 1.11 | 2.49 | 2.88 | 0.578 | -0.3
ACTAGTTGGTCAGCTTAGGTCACACACAATTCGG | 3.68 | 2.59 | 3.19 | 0.83 | 1.69 | 4.33 | 3.55 | 0.863
ATCGAAAGATCGTGAGGTGAGTATACAGAAAGGC | -0.106 | 0.546 | 0.519 | -0.575 | 0.649 | 1.73 | 0.91 | -0.449
CCGAGCAGGCCAATCTGGGTCACTCAAGGCTTGA | 2.28 | 1.25 | 1.68 | 0.0945 | 1.15 | 3.72 | 0.404 | 0.347
TCTTGTAGATCAAGCAGGTTATGAAAGCCTGAGT | -0.0622 | 0.0667 | -0.307 | 0.366 | 0.465 | 0.302 | -0.815 | -0.186
TCATATTGGTAAAGGTGAAAGTCGAACGATATGA | 1.33 | 1.28 | 0.994 | 0.405 | 1.79 | 1.08 | -0.164 | -0.179
ATATGTAGGCTATCGGGTCATTCAGTTTGCGCAT | 2.23 | 2.01 | 1.52 | 1.1 | 2.08 | 2.91 | 1.79 | 3.16
ATCTCTAGGTAACCAAGCTCAGTGAATGCCGAAC | -0.00643 | 0.122 | -0.0382 | -0.17 | -0.107 | 0.646 | 0.537 | 0.149
